Results reported in PubChem BioAssay AID1159580 (chemical genetic matrix, 2015).
About 2,000 (36%) of roughly 5,500 compounds were called active. Another 18% or so got no clear call; they are omitted. No stated cut-off is given here; in the data, active means normalized growth mostly below about 0.91 (no sharp cut-off); inconclusive means no clear call, values can overlap the other calls; inactive means mostly above about 0.92. This is one part of the list.

Assay: chemical genetic growth profiling, strain panel (AID 1159580);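 further: tested at 20 µM; growth read once vehicle control cultures reached saturation at 30 °C; 1 = growth at the plate median or of vehicle wells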
Conditions: growth OD

Measured: normalized growth

N=C(N)N
inactive: S. cerevisiae deletion strains, locus YJR075W, strain HOC1, stronger effect = lower value 0.988 | S. cerevisiae deletion strains, locus YKL009W, strain mrt4, stronger effect = lower value 0.997 | S. cerevisiae deletion strains, locus YKL068W, stronger effect = lower value 0.982 | S. cerevisiae deletion strains, locus YKL085W, strain MDH1 (second series), stronger effect = lower value 0.97 | S. cerevisiae deletion strains, locus YKL085W, strain MDH1, stronger effect = lower value 0.97 | S. cerevisiae deletion strains, locus YKL160W, strain elf1, stronger effect = lower value 1 | S. cerevisiae deletion strains, locus YKL190W, strain CNB1, stronger effect = lower value 0.993 | S. cerevisiae deletion strains, locus YKR001C, strain vps1, stronger effect = lower value 0.996 | S. cerevisiae deletion strains, locus YKR026C, strain gcn3, stronger effect = lower value 0.999 | S. cerevisiae deletion strains, locus YKR091W, strain srl3, stronger effect = lower value 1 | S. cerevisiae deletion strains, locus YLL001W, strain dnm1, stronger effect = lower value 0.993 | S. cerevisiae deletion strains, locus YLL026W, stronger effect = lower value 0.994 | S. cerevisiae deletion strains, locus YLL041C, strain sdh2, stronger effect = lower value 1 | S. cerevisiae deletion strains, locus YLR027C, strain aat2, stronger effect = lower value 1.01 | S. cerevisiae deletion strains, locus YLR039C, strain RIC1, stronger effect = lower value 1.01 | S. cerevisiae deletion strains, locus YLR058C, strain SHM2, stronger effect = lower value 0.999 | S. cerevisiae deletion strains, locus YLR102C, strain apc9, stronger effect = lower value 0.986 | S. cerevisiae deletion strains, locus YLR113W, strain HOG1, stronger effect = lower value 0.996 | S. cerevisiae deletion strains, locus YLR221C, strain rsa3, stronger effect = lower value 0.982 | S. cerevisiae deletion strains, locus YLR258W, strain gsy2, stronger effect = lower value 0.996 | S. cerevisiae deletion strains, locus YLR262C, strain YPT6 (second series), stronger effect = lower value 0.991 | S. cerevisiae deletion strains, locus YLR262C, strain YPT6, stronger effect = lower value 1.01 | S. cerevisiae deletion strains, locus YLR268W, strain sec22, stronger effect = lower value 0.937 | S. cerevisiae deletion strains, locus YLR320W, strain mms22, stronger effect = lower value 0.983 | S. cerevisiae deletion strains, locus YLR330W, strain CHS5, stronger effect = lower value 0.991 | S. cerevisiae deletion strains, locus YLR342W, strain FKS1 (second series), stronger effect = lower value 1.13 | S. cerevisiae deletion strains, locus YLR342W, strain FKS1, stronger effect = lower value 0.993 | S. cerevisiae deletion strains, locus YLR357W, strain rsc2, stronger effect = lower value 0.977 | S. cerevisiae deletion strains, locus YLR370C, strain arc18, stronger effect = lower value 1.01 | S. cerevisiae deletion strains, locus YLR371W, strain rom2, stronger effect = lower value 0.961 | S. cerevisiae deletion strains, locus YLR384C, strain iki3, stronger effect = lower value 0.985 | S. cerevisiae deletion strains, locus YLR418C, strain cdc73, stronger effect = lower value 1.02 | S. cerevisiae deletion strains, locus YML016C, strain PPZ1, stronger effect = lower value 1 | S. cerevisiae deletion strains, locus YML032C, strain rad52, stronger effect = lower value 0.96 | S. cerevisiae deletion strains, locus YML120C, strain ndi1, stronger effect = lower value 1.02 | S. cerevisiae deletion strains, locus YML124C, strain tub3, stronger effect = lower value 0.991 | S. cerevisiae deletion strains, locus YMR058W, strain fet3, stronger effect = lower value 1 | S. cerevisiae deletion strains, locus YMR078C, strain ctf18, stronger effect = lower value 0.967 | S. cerevisiae deletion strains, locus YMR125W, strain sto1, stronger effect = lower value 0.996 | S. cerevisiae deletion strains, locus YMR129W, stronger effect = lower value 0.992 | S. cerevisiae deletion strains, locus YMR205C, strain PFK2, stronger effect = lower value 1.01 | S. cerevisiae deletion strains, locus YMR223W, strain ubp8, stronger effect = lower value 1.02 | S. cerevisiae deletion strains, locus YMR231W, strain pep5, stronger effect = lower value 0.994 | S. cerevisiae deletion strains, locus YMR263W, strain SAP30, stronger effect = lower value 0.992 | S. cerevisiae deletion strains, locus YMR307W, strain GAS1, stronger effect = lower value 1.14 | S. cerevisiae deletion strains, locus YNL067W, strain RPL9B, stronger effect = lower value 0.987 | S. cerevisiae deletion strains, locus YNL071W, strain lat1, stronger effect = lower value 1.01 | S. cerevisiae deletion strains, locus YNL128W, strain TEP1, stronger effect = lower value 0.995 | S. cerevisiae deletion strains, locus YNL153C, strain GIM3, stronger effect = lower value 1 | S. cerevisiae deletion strains, locus YNL183C, strain NPR1, stronger effect = lower value 0.949 | S. cerevisiae deletion strains, locus YNL209W, strain ssb2, stronger effect = lower value 1.02 | S. cerevisiae deletion strains, locus YNL233W, strain BNI4, stronger effect = lower value 0.994 | S. cerevisiae deletion strains, locus YNL248C, strain rpa49, stronger effect = lower value 0.92 | S. cerevisiae deletion strains, locus YNL250W, strain rad50, stronger effect = lower value 0.99 | S. cerevisiae deletion strains, locus YNL271C, strain bni1, stronger effect = lower value 0.993 | S. cerevisiae deletion strains, locus YNL298W, strain CLA4, stronger effect = lower value 0.999 | S. cerevisiae deletion strains, locus YNL307C, strain MCK1, stronger effect = lower value 0.991 | S. cerevisiae deletion strains, locus YNL322C, strain KRE1 (second series), stronger effect = lower value 0.997 | S. cerevisiae deletion strains, locus YNL322C, strain KRE1, stronger effect = lower value 0.993 | S. cerevisiae deletion strains, locus YNR049C, strain mso1, stronger effect = lower value 0.991 | S. cerevisiae deletion strains, locus YNR052C, strain pop2, stronger effect = lower value 0.971 | S. cerevisiae deletion strains, locus YOL006C, strain TOP1, stronger effect = lower value 0.979 | S. cerevisiae deletion strains, locus YOL012C, strain htz1 0.806 | S. cerevisiae deletion strains, locus YOL147C, strain pex11, stronger effect = lower value 0.976 | S. cerevisiae deletion strains, locus YOR001W, strain rrp6, stronger effect = lower value 0.949 | S. cerevisiae deletion strains, locus YOR061W, strain CKA2, stronger effect = lower value 0.991 | S. cerevisiae deletion strains, locus YOR069W, strain VPS5, stronger effect = lower value 0.999 | S. cerevisiae deletion strains, locus YOR070C, strain gyp1, stronger effect = lower value 0.979 | S. cerevisiae deletion strains, locus YOR080W, strain dia2, stronger effect = lower value 0.979 | S. cerevisiae deletion strains, locus YOR083W, strain WHI5, stronger effect = lower value 1.01 | S. cerevisiae deletion strains, locus YOR106W, strain vam3, stronger effect = lower value 1.01 | S. cerevisiae deletion strains, locus YOR136W, strain idh2, stronger effect = lower value 0.986 | S. cerevisiae deletion strains, locus YOR144C, strain elg1, stronger effect = lower value 0.977 | S. cerevisiae deletion strains, locus YOR184W, strain ser1, stronger effect = lower value 0.974 | S. cerevisiae deletion strains, locus YOR231W, strain MKK1, stronger effect = lower value 1.02 | S. cerevisiae deletion strains, locus YOR265W, strain rbl2, stronger effect = lower value 0.998 | S. cerevisiae deletion strains, locus YOR270C, strain vph1, stronger effect = lower value 0.969 | S. cerevisiae deletion strains, locus YOR290C, strain snf2, stronger effect = lower value 0.975 | S. cerevisiae deletion strains, locus YOR316C, strain cot1, stronger effect = lower value 0.965 | S. cerevisiae deletion strains, locus YPL051W, strain arl3, stronger effect = lower value 0.983 | S. cerevisiae deletion strains, locus YPL055C, strain LGE1, stronger effect = lower value 1.01 | S. cerevisiae deletion strains, locus YPL078C, strain atp4, stronger effect = lower value 1.01 | S. cerevisiae deletion strains, locus YPL106C, strain sse1, stronger effect = lower value 1.01 | S. cerevisiae deletion strains, locus YPL240C, strain hsp82, stronger effect = lower value 0.999 | S. cerevisiae deletion strains, locus YPL241C, strain CIN2, stronger effect = lower value 0.998 | S. cerevisiae deletion strains, locus YPL256C, strain CLN2, stronger effect = lower value 1.07 | S. cerevisiae deletion strains, locus YPR119W, strain clb2, stronger effect = lower value 0.974 | S. cerevisiae deletion strains, locus YPR141C, strain kar3, stronger effect = lower value 0.982 | S. cerevisiae deletion strains, locus YPR163C, strain tif3, stronger effect = lower value 0.976 | S. cerevisiae deletion strains, locus YPR167C, strain met16, stronger effect = lower value 0.971 | S. cerevisiae deletion strains, strain wtn01, stronger effect = lower value 0.981 | S. cerevisiae strains, strain wild type, stronger effect = lower value 1
